In PubChem BioAssay one finds inhibition data, which are given here for 23 molecules.

A number with no mark means an inactive call. The rule behind the calls is not given here.

Sequence of Pantothenate synthetase (Mycobacterium tuberculosis (strain ATCC 25618 / H37Rv)) (P9WIL5 whole entry, looked up): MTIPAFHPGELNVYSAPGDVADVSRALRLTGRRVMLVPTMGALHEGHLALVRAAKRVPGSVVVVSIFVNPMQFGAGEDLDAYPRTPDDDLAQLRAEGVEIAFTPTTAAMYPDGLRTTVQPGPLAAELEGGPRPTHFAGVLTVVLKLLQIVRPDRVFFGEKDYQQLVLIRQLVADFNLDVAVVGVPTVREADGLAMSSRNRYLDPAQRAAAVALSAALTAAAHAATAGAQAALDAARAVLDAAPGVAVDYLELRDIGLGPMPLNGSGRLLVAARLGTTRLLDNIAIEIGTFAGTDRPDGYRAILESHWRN

This test has as its target Pantothenate synthetase (Mycobacterium tuberculosis (strain ATCC 25618 / H37Rv)) (UniProt P9WIL5). Nature of the test: Recombinant Mtb pantothenate synthetase (PanC) inhibitors, coupled enzyme, confirmatory (AID 375).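 Note: 0% = full reaction with vehicle and 100% = no enzyme background.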 The following applies: coupled enzyme assay; at 10 µM, active compounds read high.
As for `S=C(c1ccc(N2CCOCC2)cc1)N1CCCCC1`, the inhibition is 2%. Take `O=C(O)c1ccc(S(=O)(=O)Cc2ccccc2)cc1`: the inhibition is 0%.

Consider `CN(C)c1cc(NC(=O)CN2CCOCC2)c2ccccc2n1`, for which the inhibition was 3%. For `Nc1cc(CN2C(=O)c3ccccc3C2=O)cc(Cl)c1O`, the inhibition was 0%.

As to `CC(C)CCn1c(NCCc2ccccc2)nc2c1c(=O)n(C)c(=O)n2C`, the inhibition was 0%. The same measure for `CCCc1ccc(Oc2cn[nH]c2-c2ccc(O)c(C)c2O)cc1`: 0%; for `CCn1c(SCC(=O)Nc2nc(C)cs2)nnc1-c1ccco1`: 0%.

Take `Cc1cccc(OCCCc2c(C)n[nH]c2C)c1`: the inhibition is 0%. Under `Fc1cccc(Cl)c1Cn1nnc2c(NCc3ccccn3)ncnc21` stands 0%; under `COC(=O)c1ccccc1NC(=O)CN1CCC(n2nnc3cc(F)ccc32)CC1`, 0%; under `O=C(OCn1nnc2ccccc2c1=O)c1cc2ccccc2o1`, 2%. For the molecule `COC(=O)c1sc(S(=O)(=O)Nc2ccc3cn[nH]c3c2)c(C(=O)OC)c1C`, the inhibition was 0%.

Turning to `Cc1noc(C)c1S(=O)(=O)N1CCN(Cc2ccc3c(c2)OCO3)CC1`, the inhibition was 0%. Under `COc1ccc(CNC(=O)CN(C(=O)c2ccc(CN3CCOCC3)o2)C2CCCC2)cc1` stands 0%; under `COc1ccccc1N1CCN(C(=O)c2ccc3nc(-c4ccco4)c(-c4ccco4)nc3c2)CC1`, 9%.

Take `COc1cccc2cc(C(=O)N3CCN(C45CC6CC(CC(C6)C4)C5)CC3)c(=O)oc12`: the inhibition is 1%. On to `O=C(c1ccc(S(=O)(=O)N2CCC(c3nc4ccccc4s3)CC2)cc1)N1CCOCC1`, for which the inhibition was 0%.

Take `Cc1ccccc1C(=O)Nc1c(C(=O)N2CCCC2)cnn1-c1ccccc1`: the inhibition is 8%. The same measure for `NC(=O)c1c(NC(=O)CSc2nnc(-c3ccco3)n2-c2ccccc2)sc2c1CCC2`: 0%; for `COc1ccc2c3c(c(=O)oc2c1OCC(N)=O)CCCC3`: 2%. Under `COC(=O)Cn1c(=NC(=O)CSCC(=O)Nc2cc(C)on2)sc2ccccc21` stands 0%; under `CC(C)CCNC(=O)NC(=O)CN1C(=O)NC2(CCCCC2)C1=O`, 2%; under `O=C(CN1C(=O)CCS(=O)(=O)c2ccccc21)NCc1ccc(F)cc1`, 3%.
